Results on 39 compounds are retold here after the antibiotic and cytotoxicity screens of Wong et al. (2023).

In all, about 39,000 compounds went through this assay and about 3,300 (8.5%) were called active. The sample holds actives, similar compounds and a random draw of the others, so the mix is not that of the screen.

The assay deals with HepG2. In words: cytotoxicity call (relative viability < 0.9). The conditions noted are these: 10 µM.
As to `COCC(=O)N1CC[C@]2(CC1)CN(Cc1ccc3c(c1)OCO3)[C@@H](CO)c1c2c2ccc(cc2n1C)OC`, the cytotoxicity call was “inactive”.
Take `C[C@@H]1CN([C@@H](C)CO)C(=O)c2c(c3ccccc3n2C)-c2ccccc2CO[C@H]1CN(C)Cc1ccc(Cl)c(Cl)c1`: the cytotoxicity call is “inactive”.
As for `Cc1ccc(S(=O)(=O)Nc2ccc3c(c2)C(=O)N([C@@H](C)CO)C[C@H](C)[C@@H](CN(C)C(=O)Nc2cccc4ccccc24)O3)cc1`, the entry is “inactive”; as for `CCOc1ccc(Cc2nccc3cc(OCC)c(OCC)cc23)cc1OCC.Cl`, “active”.
Turning to `COc1ccc(NC(=O)N(C)C[C@H]2OCCCC[C@@H](C)Oc3ccc(NC(=O)Nc4ccccc4)cc3C(=O)N([C@H](C)CO)C[C@@H]2C)cc1`, the cytotoxicity call was “active”.
Take `C[C@@H]1CCCCO[C@@H](CN(C)Cc2ccc(Cl)c(Cl)c2)[C@@H](C)CN([C@H](C)CO)C(=O)c2cc(NC(=O)Cc3ccccc3)ccc2O1`: the cytotoxicity call is “active”.
In the case of `C[C@@H]1CN([C@@H](C)CO)S(=O)(=O)c2ccc(C#Cc3ccc(F)cc3)cc2O[C@H]1CN(C)S(=O)(=O)c1cn(C)cn1`, the cytotoxicity call is “inactive”.
For `C[C@@H]1CN([C@H](C)CO)C(=O)c2cc(NC(=O)Cn3cnnn3)ccc2O[C@H]1CN(C)C(=O)NC1CCCCC1`, the cytotoxicity call is “inactive”.
As for `C[C@H]1CN([C@@H](C)CO)S(=O)(=O)c2ccc(C#Cc3ccncc3)cc2O[C@H]1CN(C)C(=O)C1CCCCC1`, the cytotoxicity call was “inactive”.
With `C[C@@H]1CN([C@@H](C)CO)C(=O)Cc2cc(NS(C)(=O)=O)ccc2O[C@H]1CN(C)C(=O)NC1CCCCC1`, the cytotoxicity call was “inactive”.
As to `C[C@H]1CN([C@@H](C)CO)C(=O)c2cc(NC(=O)Nc3ccc4c(c3)OCO4)ccc2O[C@@H]1CN(C)Cc1ccc(-c2ccccc2)cc1`, the cytotoxicity call was “active”.
Next, `COc1ccc(OCCC(=O)NN)cc1`: “inactive”; `COCC(=O)NC1CCN(C2CCNCC2)CC1`: “inactive”; `Cc1noc(C)c1NC(=O)N(C)C[C@H]1OCCCC[C@H](C)Oc2ccc(NS(=O)(=O)c3ccccc3)cc2C(=O)N([C@@H](C)CO)C[C@H]1C`: “inactive”.
As for `C[C@@H]1CN([C@H](C)CO)C(=O)Cc2cc(NC(=O)Nc3cccc4ccccc34)ccc2O[C@H]1CN(C)C(=O)NC1CCCCC1`, the entry is “inactive”; as for `C[C@H](CO)N1C[C@H](C)[C@H](CN(C)C(=O)CN(C)C)Oc2cc(C#Cc3ccc(F)cc3)ccc2S1(=O)=O`, “inactive”.
As to `C[C@@H]1CCCCO[C@H](CN(C)Cc2ccccc2)[C@@H](C)CN([C@@H](C)CO)C(=O)c2cc(NC(=O)Nc3cccc4ccccc34)ccc2O1`, the cytotoxicity call was “active”.
Next, `C[C@H]1CN([C@@H](C)CO)C(=O)c2cc(NC(=O)CCCN(C)C)ccc2O[C@@H]1CN(C)C(=O)Nc1ccccc1`: “inactive”.
Next, `C[C@H](CO)N1C[C@H](C)[C@@H](CN(C)Cc2ccc(Cl)c(Cl)c2)Oc2c(NC(=O)NC3CCCCC3)cccc2C1=O`: “inactive”; `C=CCC[C@@H](Cc1ccc(F)cc1)C(=O)OC[C@@H](Cc1ccccc1)NC(=O)[C@H](CC=C)CC(=O)N(CCO)Cc1ccccc1`: “inactive”; `CCc1ccc(Nc2c3c(nc4ccccc24)CCC3)cc1`: “active”.
Turning to `CC(C)NC(=O)Nc1ccc2c(c1)C(=O)N([C@@H](C)CO)C[C@H](C)[C@@H](CN(C)Cc1ccc(-c3ccccc3)cc1)O2`, the cytotoxicity call was “inactive”.
Next, `COc1ccc(CNS(=O)(=O)N(C)C)cc1`: “inactive”.
As for `C[C@@H]1CN([C@H](C)CO)C(=O)Cc2cc(NC(=O)Nc3ccc(F)cc3)ccc2O[C@H]1CN(C)Cc1ccc(Cl)c(Cl)c1`, the entry is “inactive”; as for `C[C@@H]1CN([C@H](C)CO)C(=O)CCCn2cc(nn2)CO[C@@H]1CN(C)C(=O)Nc1ccccc1C(F)(F)F`, “active”.
As for `O=C(N[C@@H]1C=C[C@@H](CC(=O)N2CCOCC2)O[C@@H]1CO)c1ccccn1`, the entry is “inactive”; as for `COc1ccc(S(=O)(=O)N(C)C[C@H]2Oc3c(NC(=O)Nc4c(C)noc4C)cccc3C(=O)N([C@H](C)CO)C[C@@H]2C)cc1`, “inactive”; as for `COC(=O)Nc1nc2cc(C(=O)c3ccccc3)ccc2[nH]1`, “active”.
Consider `O=C(C[C@@H]1C[C@@H]2c3cc(NC(=O)C4CCOCC4)ccc3O[C@@H]2[C@H](CO)O1)NCc1cc(F)ccc1F`, for which the cytotoxicity call is “inactive”.
As for `O=c1[nH]c(=O)n([C@@H]2C[C@@H](O)[C@@H](CO)O2)cc1F`, the entry is “inactive”; as for `C[C@@H]1CN([C@@H](C)CO)S(=O)(=O)c2ccc(C#Cc3ccncc3)cc2O[C@H]1CN(C)C(=O)C1CCOCC1`, “active”.
Take `C[C@@H]1CCCCO[C@H](CN(C)S(=O)(=O)c2ccc(F)cc2)[C@H](C)CN([C@@H](C)CO)C(=O)c2cc(NS(=O)(=O)c3ccc(Cl)cc3)ccc2O1`: the cytotoxicity call is “active”.
As to `CN1CCN(CCO)C(=O)C12CCN([C@H]1CCOC1)CC2`, the cytotoxicity call is “inactive”.
On to `COc1ccc(C#Cc2ccc3c(c2)O[C@@H](CN(C)C(=O)c2ccccn2)[C@H](C)CN([C@@H](C)CO)S3(=O)=O)cc1`, for which the cytotoxicity call was “inactive”.
As for `C[C@H](CO)N1C[C@H](C)[C@H](CN(C)S(C)(=O)=O)OCCCC[C@H](C)Oc2ccc(NS(=O)(=O)c3ccccc3)cc2C1=O`, the entry is “inactive”; as for `COc1ccc(NC(=O)Nc2ccc3c(c2)CC(=O)N([C@@H](C)CO)C[C@H](C)[C@H](CN(C)Cc2ccc(Cl)c(Cl)c2)O3)cc1`, “active”; as for `O=C(NC1(c2ccccc2)CC1)c1c(CN2CCC(N3CCCCC3)CC2)c(-c2cccc(C(F)(F)F)c2)nc2cc(Br)ccc12`, “active”.
`C[C@H]1CCc2[nH]c3ccccc3c2C1`: the cytotoxicity call is “active”.
As to `C[C@@H]1CN([C@H](C)CO)C(=O)c2cc(NC(=O)Nc3ccc4c(c3)OCO4)ccc2O[C@@H](C)CCCCO[C@H]1CN(C)Cc1ccc(Cl)c(Cl)c1`, the cytotoxicity call was “active”.
